Laboratory results taken from PubChem BioAssay AID1159580 (chemical genetic matrix, 2015).
Out of some 5,500 compounds screened, about 2,000 (36%) were called active. About 18% were inconclusive and are not listed. The list shows a part of the results. A number with no mark means an inactive call. No stated cut-off is given here; in the data, active means normalized growth mostly below about 0.91 (no sharp cut-off); inconclusive means no clear call, values can overlap the other calls; inactive means mostly above about 0.92.

Assay: chemical genetic growth profiling, strain panel (AID 1159580);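 further: tested at 20 µM; growth read once vehicle control cultures reached saturation at 30 °C; 1 = growth at the plate median or of vehicle wells; lower values mean less growth of the strain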
Details: growth OD
[1] = S. cerevisiae deletion strains, locus YAL013W, strain DEP1, active compounds read low
[2] = S. cerevisiae deletion strains, locus YBR229C, strain ROT2, active compounds read low
[3] = S. cerevisiae deletion strains, locus YDL101C, strain DUN1, active compounds read low
[4] = S. cerevisiae deletion strains, locus YDR150W, strain NUM1, active compounds read low
[5] = S. cerevisiae deletion strains, locus YEL061C, strain CIN8, active compounds read low
[6] = S. cerevisiae deletion strains, locus YGR078C, strain PAC10, active compounds read low
[7] = S. cerevisiae deletion strains, locus YHR030C, strain SLT2, active compounds read low
[8] = S. cerevisiae deletion strains, locus YHR087W, strain rtc3, active compounds read low
[9] = S. cerevisiae deletion strains, locus YJR043C, strain POL32, active compounds read low
[10] = S. cerevisiae deletion strains, locus YJR075W, strain HOC1, active compounds read low
[11] = S. cerevisiae deletion strains, locus YKL190W, strain CNB1, active compounds read low
[12] = S. cerevisiae deletion strains, locus YLR039C, strain RIC1, active compounds read low
[13] = S. cerevisiae deletion strains, locus YLR058C, strain SHM2 (second series), active compounds read low
[14] = S. cerevisiae deletion strains, locus YLR085C, strain ARP6, active compounds read low
[15] = S. cerevisiae deletion strains, locus YLR262C, strain YPT6, active compounds read low
[16] = S. cerevisiae deletion strains, locus YML094W, strain GIM5, active compounds read low
[17] = S. cerevisiae deletion strains, locus YMR219W, strain ESC1, active compounds read low
[18] = S. cerevisiae deletion strains, locus YMR263W, strain SAP30, active compounds read low
[19] = S. cerevisiae deletion strains, locus YNL128W, strain TEP1, active compounds read low
[20] = S. cerevisiae deletion strains, locus YNL153C, strain GIM3, active compounds read low
[21] = S. cerevisiae deletion strains, locus YNL298W, strain CLA4 (second series), active compounds read low
[22] = S. cerevisiae deletion strains, locus YNL322C, strain KRE1, active compounds read low
[23] = S. cerevisiae deletion strains, locus YNR030W, strain Alg12, active compounds read low
[24] = S. cerevisiae deletion strains, locus YPL055C, strain LGE1, active compounds read low
[25] = S. cerevisiae deletion strains, locus YPL241C, strain CIN2, active compounds read low
[26] = S. cerevisiae deletion strains, locus YPR135W, strain CTF4, active compounds read low
[27] = S. cerevisiae deletion strains, locus YDL134C, strain PPH21, active compounds read low

O=C(NC(=S)NCc1ccncc1)c1ccccc1
normalized growth [1]: 1.02
normalized growth [2]: 1.01
normalized growth [3]: 1.01
normalized growth [4]: 0.983
normalized growth [5]: 1
normalized growth [6]: 1.01
normalized growth [7]: 1.05
normalized growth [8]: 1
normalized growth (S. cerevisiae deletion strains, locus YJL187C, strain SWE1, active compounds read low): 0.973
normalized growth [9]: 0.997
normalized growth [10]: 1.03
normalized growth [11]: 1.01
normalized growth [12]: 0.928
normalized growth [13]: 1
normalized growth [14]: 0.969
normalized growth [15]: 0.978
normalized growth [16]: 1.01
normalized growth [17]: 1
normalized growth [18]: 1
normalized growth [19]: 1.01
normalized growth [20]: 1
normalized growth [21]: 1.04
normalized growth [22]: 1
normalized growth [23]: 1.02
normalized growth [24]: 1
normalized growth [25]: 1.02
normalized growth [26]: 0.929
normalized growth (S. cerevisiae strains, strain wild type, active compounds read low): 1.01

CCC(C(=O)Nc1ccc(C(F)(F)F)cc1)c1ccccc1 (stereo not drawn)
normalized growth [1]: 0.989
normalized growth [2]: 0.984
normalized growth (S. cerevisiae deletion strains, locus YCL061C, strain MRC1, active compounds read low): 0.958
normalized growth [3]: 0.956
normalized growth [27]: 0.977
normalized growth [4]: 0.952
normalized growth [5]: 1.03
normalized growth [6]: 0.958
normalized growth [7]: 0.986
normalized growth [8]: 0.998
normalized growth [9]: 0.972
normalized growth [10]: 0.96
normalized growth [11]: 0.982
normalized growth [12]: 0.923
normalized growth [13]: 0.982
normalized growth [14]: 0.925
normalized growth [15]: 0.987
normalized growth [16]: 0.981
normalized growth [17]: 0.994
normalized growth [18]: 0.99
normalized growth [19]: 0.982
normalized growth [20]: 0.968
normalized growth [21]: 0.945
normalized growth [22]: 0.99
normalized growth [23]: 0.976
normalized growth [24]: 1.01
normalized growth [25]: 0.932
normalized growth [26]: 0.906

O=C(NC(=S)Nc1ccccn1)c1ccccc1
normalized growth [1]: 0.962
normalized growth [2]: 0.948
normalized growth [3]: 0.942
normalized growth [27]: 0.977
normalized growth [4]: 0.956
normalized growth [5]: 0.783 (active)
normalized growth [6]: 0.962
normalized growth [7]: 0.401 (active)
normalized growth [8]: 1
normalized growth [9]: 0.955
normalized growth [10]: 0.988
normalized growth [12]: 0.573 (active)
normalized growth [13]: 0.976
normalized growth [14]: 0.428 (active)
normalized growth [15]: 0.788 (active)
normalized growth [16]: 0.777 (active)
normalized growth [17]: 0.964
normalized growth [18]: 0.993
normalized growth (S. cerevisiae deletion strains, locus YMR307W, strain GAS1, active compounds read low): 0.476 (active)
normalized growth [20]: 0.933
normalized growth [21]: 0.67 (active)
normalized growth [22]: 1
normalized growth [23]: 0.8 (active)
normalized growth (S. cerevisiae deletion strains, locus YOL006C, strain TOP1, active compounds read low): 0.213 (active)
normalized growth [24]: 0.825 (active)
normalized growth [25]: 0.807 (active)
normalized growth [26]: 0.552 (active)
